Drawing on PubChem BioAssay (NCI), this text covers growth for nine compounds.

What all share (test): NCI-60 one-dose screen, 48 h (100 = growth as untreated, 0 = no growth, -100 = all killed)
One assay relates to HCT-15 colon. The note with it: 10 µM unless noted.
In the next assay the test system is HT29 colon. The note with it: 10 µM unless noted.
The test system of another assay is SNB-75 CNS. The following applies: 10 µM unless noted.
A further assay has as its system SNB-19 CNS. The note with it: 10 µM unless noted.
Another assay relates to U251 CNS. The following applies: 10 µM unless noted.
For the next assay, the system named is PC-3 prostate. The note with it: 10 µM unless noted.
A further assay has as its system SK-MEL-5 melanoma. The following applies: 10 µM unless noted.
The subject of the next assay is UACC-62 melanoma. The note with it: 10 µM unless noted.
In a further assay the test system is LOX IMVI melanoma. The note with it: 10 µM.
The next assay deals with SK-MEL-28 melanoma. The following applies: 10 µM unless noted.
The next assay relates to SN12C renal. The following applies: 10 µM unless noted.
The next assay deals with UO-31 renal. The note with it: 10 µM unless noted.
For a further assay, the system named is TK-10 renal. The note with it: 10 µM unless noted.
The test system of a further assay is A498 renal. The following applies: 10 µM unless noted.
In the next assay the test system is CCRF-CEM leukemia. The note with it: 10 µM unless noted.
For the next assay, the system named is MOLT-4 leukemia. The following applies: 10 µM unless noted.
Another assay has as its system SK-MEL-2 melanoma. The following applies: 10 µM unless noted.
The next assay concerns EKVX NSCLC. The note with it: 10 µM unless noted.
The subject of the next assay is ACHN renal. The following applies: 10 µM unless noted.
Another assay concerns CAKI-1 renal. The following applies: 10 µM unless noted.

About 83,000 compounds went through this panel and 20% of them were active in at least one assay; those are over-represented in the sample as a whole.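 Method: cells in 96-well plates; compound added at one concentration; 48 h incubation; percent growth measured; values under 10 scored active.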 A number with no mark means an inactive call. The source made the active and inactive calls.

On to `CC(C)c1ccccc1NC(=O)N1CCC(C(C)C)CC1`, for which the growth in the assay on HCT-15 colon was 110%; with HT29 colon, 107%; with SNB-75 CNS it was 89.3%; in the assay on SNB-19 CNS it was 107%; with U251 CNS it was 98.1%; in the assay on PC-3 prostate, 97.9%. Further, the growth in the assay with SK-MEL-5 melanoma is 97.4%; with UACC-62 melanoma, 105%; with LOX IMVI melanoma, 103%; in the assay on SK-MEL-28 melanoma it was 106%; in the assay with SN12C renal, 106%; with UO-31 renal, 85.6%. Also, the growth in the assay on TK-10 renal was 127%; in the assay on A498 renal, 99.3%; in the assay with CCRF-CEM leukemia it was 101%; in the assay with MOLT-4 leukemia, 90.8%.
For `CC1CC2C3CCC4=CC(=O)CCC4(C)C3CCC2(C)C1(O)C(=O)CO` (centres undefined), the growth was 106% in the assay on HCT-15 colon; 97.4% in the assay on HT29 colon; 110% in the assay on SNB-75 CNS; 110% with SNB-19 CNS; 108% in the assay with U251 CNS; 93.9% in the assay with PC-3 prostate. Also, the growth in the assay on SK-MEL-5 melanoma was 104%; in the assay on UACC-62 melanoma, 108%; in the assay on SK-MEL-28 melanoma, 109%; in the assay with SK-MEL-2 melanoma it was 99.2%; with EKVX NSCLC, 99.4%; with SN12C renal it was 102%. For the same compound, the growth in the assay on UO-31 renal was 92.2%; with TK-10 renal it was 117%; in the assay on ACHN renal it was 124%; in the assay with CAKI-1 renal it was 94.9%; in the assay on A498 renal it was 73%; with MOLT-4 leukemia, 71.9%.
In the case of `CCOC(=O)C(C#N)=C1CCN(C)CC1`, the growth in the assay on HCT-15 colon is 99.5%; in the assay with HT29 colon it was 113%; in the assay with SNB-75 CNS, 102%; in the assay with SNB-19 CNS, 101%; in the assay on U251 CNS it was 104%; in the assay on PC-3 prostate it was 87.7%. Also, the growth with SK-MEL-5 melanoma was 111%; with UACC-62 melanoma, 103%; in the assay with LOX IMVI melanoma, 109%; in the assay with SK-MEL-28 melanoma, 134%; in the assay on EKVX NSCLC, 112%; with UO-31 renal, 87.5%. In addition, the growth in the assay with TK-10 renal was 108%; in the assay with ACHN renal it was 97.9%; with CAKI-1 renal, 92.4%; in the assay with A498 renal it was 100%; in the assay with CCRF-CEM leukemia, 99.2%; in the assay with MOLT-4 leukemia, 58.5%.
Consider `COc1cc(OC)c2cc(C(=O)c3ccc(C#N)cc3)c(=O)oc2c1`, for which the growth in the assay on HCT-15 colon is 105%; in the assay on HT29 colon, 104%; in the assay with SNB-75 CNS it was 85.5%; with SNB-19 CNS, 88.5%; in the assay with U251 CNS, 105%; in the assay on PC-3 prostate, 107%. Besides, the growth in the assay on SK-MEL-5 melanoma is 97.6%; in the assay on UACC-62 melanoma it was 91.8%; in the assay with SK-MEL-28 melanoma, 99.5%; in the assay with SK-MEL-2 melanoma, 103%; with EKVX NSCLC, 110%; with SN12C renal, 81.6%. Further, the growth with UO-31 renal was 84.7%; in the assay on TK-10 renal, 97.7%; in the assay with ACHN renal it was 95.2%; in the assay on CAKI-1 renal, 84.6%; with A498 renal, 99.1%; in the assay with CCRF-CEM leukemia, 101%. Besides, the growth with MOLT-4 leukemia was 103%.
In the case of `C=CCC(OC(C)=O)c1ccc(OC)c(OC)c1` (centres undefined), the growth in the assay on HCT-15 colon is 104%; in the assay on HT29 colon, 107%; with SNB-75 CNS, 98.8%; with SNB-19 CNS, 109%; in the assay with U251 CNS, 101%; in the assay with PC-3 prostate, 92.5%. Further, the growth in the assay on SK-MEL-5 melanoma is 119%; with UACC-62 melanoma, 107%; in the assay with LOX IMVI melanoma, 107%; in the assay with SK-MEL-28 melanoma, 132%; in the assay with EKVX NSCLC, 107%; in the assay on SN12C renal, 102%. In addition, the growth was 90.4% in the assay with UO-31 renal; 99% in the assay on ACHN renal; 110% with A498 renal; 100% in the assay with CCRF-CEM leukemia; -29% (active) with MOLT-4 leukemia.
`CN(C)c1ccc(/C=C/C(=O)c2ccc(NC(N)=O)cc2)cc1`: the growth with HCT-15 colon is 84.9%; with HT29 colon, 95.2%; in the assay with SNB-75 CNS, 67.4%; with SNB-19 CNS, 80.1%; in the assay on U251 CNS, 69%; with PC-3 prostate it was 98.4%. In addition, the growth in the assay on SK-MEL-5 melanoma is 97.6%; in the assay on UACC-62 melanoma it was 92.2%; in the assay with SK-MEL-28 melanoma, 104%; in the assay on SK-MEL-2 melanoma, 103%; in the assay on EKVX NSCLC it was 89.3%; with SN12C renal it was 93.3%. In addition, the growth was 68.3% with UO-31 renal; 97.7% in the assay with TK-10 renal; 103% in the assay with ACHN renal; 87.8% in the assay on CAKI-1 renal; 115% with A498 renal; 92.8% in the assay with CCRF-CEM leukemia. Besides, the growth in the assay with MOLT-4 leukemia is 91.7%.
Turning to `COc1cccc(N=CNc2cccc(OC)c2)c1`, the growth was 85.2% in the assay with HCT-15 colon; 99.6% in the assay on HT29 colon; 90.8% in the assay with SNB-75 CNS; 103% in the assay on SNB-19 CNS; 95.9% in the assay on U251 CNS; 84.2% with PC-3 prostate. The growth was 99% in the assay with SK-MEL-5 melanoma; 56.4% with UACC-62 melanoma; 106% in the assay on SK-MEL-28 melanoma; 86.3% in the assay with SK-MEL-2 melanoma; 99.4% in the assay on EKVX NSCLC; 101% with SN12C renal. Also, the growth is 91.1% with UO-31 renal; 113% in the assay with TK-10 renal; 86.2% with ACHN renal; 87.7% in the assay with CAKI-1 renal; 93.2% in the assay on A498 renal; 94.7% with CCRF-CEM leukemia. Besides, the growth with MOLT-4 leukemia is 90.9%.
Take `COC(=O)C1(CC(C)=O)NC(=S)NC(=O)C1C#N` (centres undefined): the growth is 106% with HCT-15 colon; 104% with HT29 colon; 112% in the assay with SNB-75 CNS; 98.4% in the assay with SNB-19 CNS; 109% in the assay on U251 CNS; 119% in the assay on PC-3 prostate. Further, the growth is 100% in the assay on SK-MEL-5 melanoma; 103% in the assay on UACC-62 melanoma; 118% in the assay with SK-MEL-28 melanoma; 119% with SK-MEL-2 melanoma; 96.4% in the assay on EKVX NSCLC; 101% with SN12C renal. In addition, the growth in the assay on UO-31 renal is 92.2%; in the assay on TK-10 renal, 103%; with ACHN renal, 109%; with CAKI-1 renal it was 94.6%; with A498 renal, 147%; in the assay with CCRF-CEM leukemia it was 101%. Moreover, the growth in the assay on MOLT-4 leukemia is 108%.
Turning to `O=C1C=CC(=O)C2=C1CCCC2`, the growth in the assay with HCT-15 colon is 92.4%; in the assay with HT29 colon, 109%; in the assay on SNB-75 CNS, 80.2%; in the assay with SNB-19 CNS, 92.7%; with U251 CNS it was 95.5%; with PC-3 prostate, 82.7%. Also, the growth in the assay with SK-MEL-5 melanoma was 97.5%; in the assay on UACC-62 melanoma, 85.5%; in the assay with SK-MEL-28 melanoma it was 108%; in the assay on SK-MEL-2 melanoma, 110%; in the assay with EKVX NSCLC it was 69.1%; in the assay on SN12C renal, 98.7%. The growth in the assay with UO-31 renal was 70.9%; in the assay with TK-10 renal, 132%; in the assay on ACHN renal, 90%; in the assay on CAKI-1 renal, 79%; with A498 renal, 132%; in the assay with CCRF-CEM leukemia it was 18.8%. Also, the growth in the assay with MOLT-4 leukemia is 31.1%.
